This note sets out measurements from PubChem BioAssay (NCI).

What all share (assay): NCI-60 one-dose screen, 48 h (100 = growth as untreated, 0 = no growth, -100 = all killed)
Details in all cases: 10 µM unless noted

The test system of experiment [1] is SR leukemia.
Experiment [2] concerns RPMI-8226 leukemia.
Experiment [3] concerns OVCAR-5 ovarian.
Experiment [4] deals with OVCAR-4 ovarian.
For experiment [5], the system named is SK-OV-3 ovarian.
The test system of experiment [6] is IGROV1 ovarian.
For experiment [7], the system named is OVCAR-3 ovarian.
The test system of experiment [8] is HS 578T breast.
For experiment [9], the system named is NCI/ADR-RES ovarian.
The test system of experiment [10] is OVCAR-8 ovarian.

The panel holds about 83,000 compounds, 20% with a hit somewhere; the sample as a whole holds those more often.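 Method: cells in 96-well plates; compound added at one concentration; 48 h incubation; percent growth measured; values under 10 scored active.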 A number with no mark means an inactive call. Activity calls are given as the source filed them.

Take `CS(=O)(=O)c1ccc(/C=C\C(=O)O)cc1`: the growth in experiment [1] is 62.3%; in experiment [2] it was 98.8%; in [3], 105%; in experiment [4], 98.2%; in experiment [5] it was 106%; in experiment [6], 120%. The growth was 102% in experiment [7], 81.7% in experiment [8] and 104% in experiment [9].

`CN(C)c1ccc2nc3ccc(=[N+](C)C)cc-3oc2c1`: the growth is 60.3% in [1]; 45.6% in experiment [2]; -12.3% (active) in experiment [3]; -76% (active) in experiment [4]; 61.3% in [5]; 5.34% (active) in [6]. Further, the growth in experiment [7] is -10.6% (active); in experiment [8] it was 101%; in experiment [9], 66.3%.

As for `COc1cc(C(=O)NC(=S)NCc2ccncc2)cc(OC)c1OC`, the growth is 74.2% in experiment [1]; 97.2% in experiment [2]; 103% in experiment [10]; 107% in experiment [3]; 107% in experiment [6]; 105% in experiment [7]. In addition, the growth in experiment [8] is 106%; in experiment [9] it was 98.2%.

As to `CCOC(=O)c1ccc(NC(C)=O)o1`, the growth in experiment [1] is 79.3%; in experiment [2], 103%; in experiment [10], 91.3%; in experiment [4], 107%; in [5] it was 92.1%; in [6] it was 108%. For the same compound, the figures for the growth in experiment [7], in experiment [8] and in experiment [9] were 113%, 89.6% and 97.5%, respectively.

As for `CC(=O)Nc1ccc(C(=O)c2ccc(S(=O)(=O)Nc3ccccc3)cc2)cc1`, the growth in [1] is 105%; in experiment [2] it was 68.1%; in experiment [10], 84%; in experiment [4] it was 95.5%; in experiment [5], 104%; in experiment [7], 105%. In addition, the values for the growth in experiment [8] and in [9] were 127% and 30.6%, respectively.

For `CSCC[C@@H]1C(=O)N(C)[C@H](C(C)(C)C)N1C(=O)c1ccccc1`, the growth in experiment [1] is 124%; in experiment [2], 117%; in [10], 100%; in [4], 105%; in [5], 113%; in experiment [6] it was 100%. In addition, the growth in experiment [7] is 103%; in [8], 111%; in experiment [9] it was 104%.

Consider `NCCCN1CCCC1=O`, for which the growth in experiment [1] is 88.2%; in experiment [2], 107%; in experiment [3], 110%; in experiment [4], 111%; in experiment [5], 116%; in experiment [6] it was 104%. In addition, the growth was 112% in experiment [7], 109% in [8] and 101% in experiment [9].

For `O=C(OCc1ccccc1)n1nnc2ccccc21`, the growth in experiment [1] was 107%; in [2], 109%; in [10], 105%; in [5] it was 112%; in experiment [6], 110%; in [7] it was 106%. Also, the figures for the growth in experiment [8] and in [9] were 107% and 111%, respectively.

In the case of `CC(C)N1CC(=O)N2CSCC2C1=O` (stereo unspecified), the growth was 114% in [1]; 109% in experiment [2]; 106% in [10]; 123% in experiment [4]; 116% in [5]; 111% in experiment [6]. In addition, the growth is 104% in experiment [7], 98.7% in experiment [8] and 109% in [9].

As for `O=C(c1ccccc1O)N1CCCC1`, the growth in [1] was 99.5%; in experiment [2], 94.8%; in experiment [3] it was 98.9%; in experiment [4] it was 109%; in [5], 95.8%; in experiment [6] it was 103%. Moreover, the growth in experiment [7] was 110%; in experiment [8], 111%; in [9], 101%.

Consider `O=c1nc(Nc2cccc(Cl)c2)oc2cc(Cl)oc(=O)c12`, for which the growth in [1] is 2.45% (active); in experiment [2] it was 26.8%; in experiment [3], 88%; in [4], 89.9%; in [5] it was 98.4%; in experiment [6] it was 12.4%. The growth in experiment [7] is 51.6%; in experiment [8], 62.3%; in experiment [9], 89%.

With `C#CC(O)c1ccccc1` (stereo unspecified), the growth was 106% in experiment [1]; 104% in experiment [2]; 101% in [3]; 105% in [4]; 103% in experiment [5]; 108% in [6]. For the same compound, the growth in [7] is 106%; in experiment [8] it was 107%; in experiment [9] it was 107%.

On to `S=CN1CCCCC1`, for which the growth was 99.5% in experiment [1]; 110% in [2]; 97.5% in [10]; 102% in experiment [4]; 115% in [5]; 109% in experiment [6]. Moreover, the growth was 102% in [7], 112% in [8] and 106% in experiment [9].

Regarding `CC(C)(C)[Si](C)(C)OCC1OC(n2cnc3c(N)ncnc32)CC1OS(C)(=O)=O` (stereo unspecified), the growth is 107% in experiment [1]; 103% in experiment [2]; 98.6% in experiment [10]; 108% in experiment [4]; 101% in experiment [5]; 114% in experiment [6]. In addition, the growth in experiment [7] is 104%; in experiment [8], 89.8%; in experiment [9], 103%.

For the compound `CCCCCC/C=C\CCCCCCCCCc1cc(O)cc(OC)c1O`, the growth in experiment [1] is 0.217% (active); in experiment [2] it was -7.09% (active); in [10], -26.1% (active); in [4], -19.5% (active); in [5] it was 6.17% (active); in [6], -45.4% (active). The growth is 13.6% in experiment [7], 44.9% in [8] and -5.84% (active) in [9].

Take `COc1ccc(-c2csc(NC(=O)Nc3nc(-c4ccc(OC)cc4)cs3)n2)cc1`: the growth is 60.2% in experiment [1]; 69.5% in experiment [2]; 70.3% in experiment [10]; 79% in experiment [4]; 116% in experiment [5]; 92.4% in experiment [6]. For the same compound, the growth in experiment [7] was 81.9%; in experiment [8], 105%; in [9], 79.2%.
